Activity calls are given as the source filed them.
Assays:
[1] = small molecules captured by biotinylated probe aFSTL3 – biochemical, small-molecule microarray, fluorescence 635/667, stem cell growth factor project, primary screen (AID 1064); conditions: higher = more signal;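 also: measures binding of the biotinylated anti-FSTL3 antibody to printed compounds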
[2] = binders from COS7 lysate, DM2A8 probe, primary screen, torsin A project, cell lysate, small-molecule microarray, fluorescence 635/667 (AID 1065); conditions: higher = more signal, COS7 lysate expressing mutant human TOR1A
[3] = small molecules captured by biotinylated probe aFGF2 – biochemical, small-molecule microarray, fluorescence 635/667, stem cell growth factor project, primary screen (AID 1067); conditions: higher = more signal;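 also: measures binding of biotinylated aFGF2 protein to printed compounds on slides; z-score merges feature fluorescence and signal-to-noise across triplicate slides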
[4] = small molecules captured by biotinylated probe aFGF10 – biochemical, small-molecule microarray, fluorescence 635/667, stem cell growth factor project, primary screen (AID 1071); conditions: higher = more signal;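 also: score merges 667 nm spot intensity and signal to noise from triplicate slides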
[5] = target: Neurogenic locus notch homolog protein 2 (Homo sapiens) (UniProt Q04721); experiment: small molecules binding Notch2 protein – biochemical, small-molecule microarray, 635 nm fluorescence, stem cell growth factors, primary screen (AID 1073); conditions: higher = more signal
[6] = target: Pro-neuregulin-1, membrane-bound isoform (Homo sapiens) (UniProt Q02297); experiment: small molecules binding neuregulin-1 protein – biochemical, small-molecule microarray, fluorescence 635/667, psychiatric disease protein project, primary screen (AID 1075); conditions: NRG1 binding, 635 nm fluorescence, higher = more signal;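 also: score combines 667 nm spot fluorescence with signal to noise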
Sequence of Pro-neuregulin-1, membrane-bound isoform (Homo sapiens) (Q02297 whole entry, looked up, the tested form may be a part, canonical isoform): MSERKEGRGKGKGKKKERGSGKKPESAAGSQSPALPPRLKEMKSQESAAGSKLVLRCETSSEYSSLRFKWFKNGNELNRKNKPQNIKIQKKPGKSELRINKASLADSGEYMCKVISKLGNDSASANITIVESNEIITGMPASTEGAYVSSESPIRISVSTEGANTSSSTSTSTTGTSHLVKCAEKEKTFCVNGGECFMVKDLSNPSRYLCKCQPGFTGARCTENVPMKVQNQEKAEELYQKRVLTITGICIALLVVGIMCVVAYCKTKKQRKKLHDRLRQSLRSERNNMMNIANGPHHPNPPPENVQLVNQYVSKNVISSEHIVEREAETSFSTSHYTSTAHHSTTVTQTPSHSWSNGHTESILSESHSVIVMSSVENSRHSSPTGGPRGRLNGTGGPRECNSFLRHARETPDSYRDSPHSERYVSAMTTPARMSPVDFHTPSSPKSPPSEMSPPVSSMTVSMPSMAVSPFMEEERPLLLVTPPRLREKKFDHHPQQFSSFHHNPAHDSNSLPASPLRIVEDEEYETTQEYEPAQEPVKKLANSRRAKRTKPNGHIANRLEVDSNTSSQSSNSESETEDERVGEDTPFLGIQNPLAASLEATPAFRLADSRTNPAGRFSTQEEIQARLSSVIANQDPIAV

[7] = tested on: Neuregulin-1 EGF-like domain; experiment: small molecules binding NRG1 EGF domain – biochemical, small-molecule microarray, 635 nm fluorescence, primary screen (AID 1081); conditions: higher = more signal;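 also: binding of the protein to compounds printed on small-molecule microarray slides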
[8] = FRG1 expression reporter modulators in myotubes – cell-based, C2C12 myotubes, firefly/Renilla luciferase, luminescence, FRG1 inhibition for FSHD, primary screen (AID 1084); conditions: FRG1 promoter luciferase, higher = more signal, called active from +8 up or from −8 down
[9] = small molecules captured by biotinylated probe aFST – biochemical, small-molecule microarray, fluorescence 635/667, stem cell growth factor project, primary screen (AID 1086); conditions: higher = more signal;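 also: score merges 667 nm fluorescence with signal-to-noise of each printed compound spot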
[10] = binders of probe aHhip on microarray, primary screen, stem cell growth factor project, biochemical, small-molecule microarray, fluorescence 635/667 (AID 1087); conditions: higher = more signal;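 also: score merges spot fluorescence at 667nm with spot signal to noise ratio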
[11] = tested on: PRMT1 (protein arginine N-methyltransferase 1); experiment: small molecules binding arginine methyltransferase PRMT1 – biochemical, small-molecule microarray, 635 nm fluorescence, primary screen (AID 1088); conditions: higher = more signal;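 also: binding of Prmt1 protein to compounds spotted on small-molecule microarray slides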
[12] = growth effects on S. cerevisiae YJM789 – YJM789 clinical isolate, OD600, 24 h, basal, primary screen (AID 1089); conditions: higher = more signal, called active from +8 up or from −8 down;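 also: growth of clinical yeast isolate S. cerevisiae YJM 789 seeded 1000 cells per well; test concentration not given here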
[13] = S. pombe growth modifiers, basal conditions – strain 972, OD600, 24 h, no modulator, primary screen (AID 1090);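 also: basal condition with compound alone and no growth modifier present; test concentration not given here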; conditions: S. pombe 972 growth, higher = more signal, called active from +8 up or from −8 down
[14] = budding yeast growth modifiers under rapamycin – strain BY4716, OD600, 96 h, primary screen (AID 1091); also: test concentration not given here; conditions: S. cerevisiae BY4716 + rapamycin, higher = more signal, called active from +8 up or from −8 down
[15] = target: Torsin-1A-interacting protein 2 (Homo sapiens) (UniProt Q8NFQ8); experiment: small molecules binding lysate-expressed LULL1 – cell lysate, human LULL1 lysate, 635/667 nm fluorescence, primary screen (AID 1092); conditions: small-molecule microarray, hLULL1 lysate binding, 635 nm fluorescence; higher = more signal;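 also: probe is lysate of COS7 cells overexpressing human LULL1; score merges per-feature 667 nm fluorescence with signal-to-noise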
Sequence of Torsin-1A-interacting protein 2 (Homo sapiens) (Q8NFQ8 whole entry, looked up): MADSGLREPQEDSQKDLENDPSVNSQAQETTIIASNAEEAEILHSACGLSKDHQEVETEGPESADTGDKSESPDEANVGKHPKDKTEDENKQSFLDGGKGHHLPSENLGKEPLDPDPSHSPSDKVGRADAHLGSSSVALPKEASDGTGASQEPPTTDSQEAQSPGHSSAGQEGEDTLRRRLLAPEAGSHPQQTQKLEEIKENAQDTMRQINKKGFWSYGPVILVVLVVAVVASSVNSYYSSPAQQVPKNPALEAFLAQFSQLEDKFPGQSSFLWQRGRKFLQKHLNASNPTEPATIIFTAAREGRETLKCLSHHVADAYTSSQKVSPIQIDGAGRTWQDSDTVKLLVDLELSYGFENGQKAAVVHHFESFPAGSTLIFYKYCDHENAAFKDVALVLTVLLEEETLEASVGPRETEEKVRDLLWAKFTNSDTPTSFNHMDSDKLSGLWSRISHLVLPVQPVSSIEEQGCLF

[16] = optical density change of DRC41 E. coli – strain DRC41, OD650, 24 h, E. coli filamentation project, primary screen (AID 1093);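 also: MC1000 strain lacking acrAB efflux and sulA so SOS filamentation is blocked; test concentration not given here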; conditions: E. coli DRC41 growth, higher = more signal, called active from +8 up or from −8 down
[17] = probe aLefty2 binding to arrayed compounds – biochemical, biotinylated probe, 635/667 nm fluorescence, primary screen (AID 1094); conditions: small-molecule microarray, higher = more signal;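 also: score merges spot fluorescence near 667 nm with spot signal-to-noise ratio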
[18] = tested on: Noggin (protein binding on small-molecule microarray); experiment: small molecules binding Noggin protein – biochemical, 635/667 nm fluorescence, primary screen (AID 1095); conditions: 635 nm fluorescence, higher = more signal;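 also: score merges 667 nm feature fluorescence with signal to noise over triplicate slides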
[19] = target: Neurogenic locus notch homolog protein 3 (Homo sapiens) (UniProt Q9UM47); experiment: small molecules binding NOTCH3 protein – biochemical, 635/667 nm fluorescence, primary screen (AID 1096); conditions: small-molecule microarray, 635 nm fluorescence, higher = more signal
Sequence of Neurogenic locus notch homolog protein 3 (Homo sapiens) (Q9UM47 whole entry, looked up): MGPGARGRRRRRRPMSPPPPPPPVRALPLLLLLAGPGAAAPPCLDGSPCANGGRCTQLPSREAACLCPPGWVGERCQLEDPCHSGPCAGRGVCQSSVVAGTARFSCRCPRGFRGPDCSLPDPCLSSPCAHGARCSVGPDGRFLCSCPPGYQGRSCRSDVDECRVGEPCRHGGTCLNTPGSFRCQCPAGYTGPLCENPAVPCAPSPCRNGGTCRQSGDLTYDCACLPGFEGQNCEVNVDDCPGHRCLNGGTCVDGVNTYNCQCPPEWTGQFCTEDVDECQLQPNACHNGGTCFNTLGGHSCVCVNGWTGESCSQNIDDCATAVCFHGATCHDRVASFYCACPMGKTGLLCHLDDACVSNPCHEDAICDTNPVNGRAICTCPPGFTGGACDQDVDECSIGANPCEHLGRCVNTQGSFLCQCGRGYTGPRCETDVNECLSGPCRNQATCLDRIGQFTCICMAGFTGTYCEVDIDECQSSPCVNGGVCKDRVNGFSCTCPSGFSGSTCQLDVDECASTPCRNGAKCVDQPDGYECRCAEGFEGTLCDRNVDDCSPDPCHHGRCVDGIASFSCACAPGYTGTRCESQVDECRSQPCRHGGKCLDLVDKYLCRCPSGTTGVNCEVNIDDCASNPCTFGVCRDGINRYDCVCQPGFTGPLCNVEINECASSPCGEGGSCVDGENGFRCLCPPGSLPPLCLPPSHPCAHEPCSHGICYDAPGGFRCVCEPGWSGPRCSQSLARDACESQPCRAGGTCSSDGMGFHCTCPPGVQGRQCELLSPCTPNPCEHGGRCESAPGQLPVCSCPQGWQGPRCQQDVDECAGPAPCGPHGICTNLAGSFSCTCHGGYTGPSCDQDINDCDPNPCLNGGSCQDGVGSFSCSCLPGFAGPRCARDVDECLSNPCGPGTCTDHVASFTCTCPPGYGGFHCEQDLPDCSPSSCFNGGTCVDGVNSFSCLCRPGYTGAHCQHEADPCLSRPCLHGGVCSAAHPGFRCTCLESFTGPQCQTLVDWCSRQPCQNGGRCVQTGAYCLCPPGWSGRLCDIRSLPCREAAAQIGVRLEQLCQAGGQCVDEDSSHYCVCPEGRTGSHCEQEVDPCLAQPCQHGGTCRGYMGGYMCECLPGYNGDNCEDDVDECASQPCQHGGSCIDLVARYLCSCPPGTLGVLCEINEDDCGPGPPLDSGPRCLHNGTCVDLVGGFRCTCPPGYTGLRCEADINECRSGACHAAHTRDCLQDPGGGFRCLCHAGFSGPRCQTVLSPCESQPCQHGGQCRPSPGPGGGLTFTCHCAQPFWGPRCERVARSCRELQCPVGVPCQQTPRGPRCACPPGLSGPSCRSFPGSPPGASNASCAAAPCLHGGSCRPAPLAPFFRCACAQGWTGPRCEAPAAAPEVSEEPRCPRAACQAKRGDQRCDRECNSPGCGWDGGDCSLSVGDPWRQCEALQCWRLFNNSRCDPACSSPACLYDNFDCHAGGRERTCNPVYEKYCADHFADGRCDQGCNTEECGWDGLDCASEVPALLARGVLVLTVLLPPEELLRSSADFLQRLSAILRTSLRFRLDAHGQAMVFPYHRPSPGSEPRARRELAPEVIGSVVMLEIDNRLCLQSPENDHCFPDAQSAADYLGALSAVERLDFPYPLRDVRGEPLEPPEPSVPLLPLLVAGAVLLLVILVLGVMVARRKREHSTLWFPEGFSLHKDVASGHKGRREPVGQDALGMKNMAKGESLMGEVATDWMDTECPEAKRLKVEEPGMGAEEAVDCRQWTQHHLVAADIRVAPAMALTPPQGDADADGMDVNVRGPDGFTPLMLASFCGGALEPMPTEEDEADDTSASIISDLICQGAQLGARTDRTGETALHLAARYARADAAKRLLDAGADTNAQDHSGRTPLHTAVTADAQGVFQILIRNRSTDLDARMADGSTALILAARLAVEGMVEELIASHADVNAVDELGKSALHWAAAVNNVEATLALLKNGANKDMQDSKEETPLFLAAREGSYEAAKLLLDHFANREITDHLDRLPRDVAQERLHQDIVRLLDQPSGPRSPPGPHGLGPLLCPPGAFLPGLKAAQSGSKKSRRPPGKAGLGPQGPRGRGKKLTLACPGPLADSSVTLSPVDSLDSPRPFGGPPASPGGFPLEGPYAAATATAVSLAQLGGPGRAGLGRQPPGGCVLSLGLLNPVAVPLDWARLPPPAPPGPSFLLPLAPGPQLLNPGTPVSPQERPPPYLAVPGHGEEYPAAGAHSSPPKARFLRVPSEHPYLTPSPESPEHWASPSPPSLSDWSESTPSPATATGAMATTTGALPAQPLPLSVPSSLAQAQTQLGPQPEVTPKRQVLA

[20] = probe aEGFR binding to arrayed compounds – biochemical, biotinylated probe, 635/667 nm fluorescence, primary screen (AID 1097); conditions: small-molecule microarray, higher = more signal;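 also: probe is a biotinylated anti-EGFR antibody binding compounds printed on slides; score combines fluorescence near 667 nm and signal to noise of each spot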

SMILES	composite z-score [1]	composite z-score [2]	composite z-score [3]	composite z-score [4]	composite z-score [5]	composite z-score [6]	composite z-score [7]	z-score [8]	composite z-score [9]	composite z-score [10]	composite z-score [11]	z-score [12]	z-score [13]	z-score [14]	composite z-score [15]	z-score [16]	composite z-score [17]	composite z-score [18]	composite z-score [19]	composite z-score [20]
[N-]=[N+]=NCc1ccccc1[C@@H]1OC(c2ccc(OCCCO)cc2)=N[C@]1(Cc1ccccc1)C(=O)N1CCCCC1	0.49	1.1	0.0703	1.05	1.5	1.18	1.12	-1.03 (inactive)	1.49	0.212	1.15	-0.202 (inactive)	-1.09 (inactive)	1.66 (inactive)	2.74	1.47 (inactive)	0.332	1.46	1.07	0.193
O=C1C[C@@](C(=O)NC2CC2)(c2ccc([N+](=O)[O-])cc2)[C@@H](c2ccc(CO)cc2)N1CC12CC3CC(CC(C3)C1)C2	-0.0569	-0.121	-0.0111	0.214	1.4	0.707	0.745	-0.962 (inactive)	0.424	-0.136	1.27	-0.632 (inactive)	-1.06 (inactive)	0.122 (inactive)	1.61	0.587 (inactive)	0.0469	0.883	1.14	-0.0485
CC(C)Cc1ccc(CN2CC[C@@H](NS(=O)(=O)c3ccccc3)C2)cc1	-0.402	1.96	-0.192	-0.188	-1.43	-0.163	-0.0314	-0.803 (inactive)	-0.459	-0.132	1.01	-14.6 (active)	-20.9 (active)	-3.57 (inactive)	0.846	-19.6 (active)	-0.296	0.864	0.12	-0.154

From PubChem BioAssay
